TRb-SRC2 inh: inhibitors of human thyroid hormone receptor beta-SRC2 interaction; P10828; TRbeta-SRC2 peptide binding, fluorescence polarization; receptor liganded with 1 µM T3; Potency, µM (series often up to 106 µM), hits mostly inhibitors; 280,000 tested, 0.065% active; AID 1469; also: nearly all actives have a fitted effect of over 50% in size
Target sequence (P10828 whole entry, looked up): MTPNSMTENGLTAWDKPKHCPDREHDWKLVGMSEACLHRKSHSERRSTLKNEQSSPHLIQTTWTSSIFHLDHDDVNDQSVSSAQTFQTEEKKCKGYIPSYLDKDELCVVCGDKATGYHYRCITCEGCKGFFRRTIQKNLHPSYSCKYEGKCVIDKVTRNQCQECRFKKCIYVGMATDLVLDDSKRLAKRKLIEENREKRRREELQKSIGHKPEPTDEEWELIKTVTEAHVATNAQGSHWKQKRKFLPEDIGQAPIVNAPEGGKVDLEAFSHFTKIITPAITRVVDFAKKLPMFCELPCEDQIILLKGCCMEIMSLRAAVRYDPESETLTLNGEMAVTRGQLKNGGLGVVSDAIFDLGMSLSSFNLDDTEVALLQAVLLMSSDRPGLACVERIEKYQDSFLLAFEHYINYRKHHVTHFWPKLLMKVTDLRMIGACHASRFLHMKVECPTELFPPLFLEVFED
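Compounds were added to 0.6 uM TRb ligand-binding domain and 20 nM Texas Red-labeled SRC2 peptide in Tris buffer containing 1 uM T3, incubated 5 hr at ambient temperature, then read by fluorescence polarization.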
Menin-MLL TR inh: inhibitors of human menin-MLL interaction, mutant MLL peptide. Potency, µM (highest dose often 61.6 µM), usual class: inhibitors. O00255. Menin + Texas Red MLL mutant peptide, fluorescence polarization. 270,000 tested, 0.23% active; active = well fitted inhibition curve with a large enough effect in the polarisation, with a control signal flat, not every such curve was filed as active; inconclusive = small, poorly fitted or top-dose-only effect, or effect the other way, or a change in a side signal; inactive = no such curve, though single readings can be large or run the other way; the % refers to the polarisation
MLL CXXC-DNA inh: inhibitors of human MLL CXXC domain-DNA interaction; MLL-CXXC / FITC-HOXA9 DNA fluorescence polarization; Potency, µM (titrated, usually from 115 µM), most hits filed as inhibitors; 290,000 tested, 0.037% active; AID 2662; active = well fitted inhibition curve with a large enough effect in the polarisation, with a control signal flat, not every such curve was filed as active; inconclusive = small, poorly fitted or top-dose-only effect, or effect the other way, or a change in a side signal; inactive = no such curve, though single readings can be large or run the other way; the % refers to the polarisation
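Purified MLL-CXXC (added from a 7 uM solution) was preincubated 5 min at ambient with pinned compounds in 50 mM Tris-HCl pH 7.5, 50 mM NaCl, 1 mM DTT, 0.05% BSA. Fluorescein-labeled HOX-A9 DNA (50 nM solution) followed, 30 min, then polarization read.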
GoLoco inh red: blocks human Gai1 binding to RGS12 GoLoco peptide, red readout; Gai1:RGS12 GoLoco peptide FP, rhodamine, 10 min; 230,000 tested, 0.44% active; Potency, µM (series often up to 61.6 µM), actives largely listed as inhibitors; active = well fitted inhibition curve with a large enough effect, not every such curve was filed as active; inactive = no such curve, though single readings can be large or run the other way; also: nearly all actives have a fitted effect of over 30% in size
Target sequence (P63096 whole entry, looked up): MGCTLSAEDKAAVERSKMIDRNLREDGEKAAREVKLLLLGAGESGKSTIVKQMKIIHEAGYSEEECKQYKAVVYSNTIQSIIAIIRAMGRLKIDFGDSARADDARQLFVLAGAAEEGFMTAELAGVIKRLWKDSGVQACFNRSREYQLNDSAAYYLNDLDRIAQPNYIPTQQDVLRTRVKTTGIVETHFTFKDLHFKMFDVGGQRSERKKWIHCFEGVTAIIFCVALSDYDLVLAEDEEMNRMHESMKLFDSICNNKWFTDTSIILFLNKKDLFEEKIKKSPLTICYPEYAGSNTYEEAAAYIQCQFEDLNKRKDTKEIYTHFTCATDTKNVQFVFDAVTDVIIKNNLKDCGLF
TR SRC2 fluor cs: counter-screen for TRb-SRC2 inhibitors: fluorescence interference. TRb/SRC2 Texas Red total fluorescence interference. Potency, µM (doses to about 106 µM). 280,000 tested, 0.29% active. AID 1479; active = well fitted curve in either direction with a large enough effect; inconclusive = small, poorly fitted or top-dose-only effect
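Human TRβ ligand-binding domain (0.6 uM) and Texas Red SRC2 peptide (20 nM) in Tris buffer with 1 uM T3 and 5% DMSO were incubated with pinned compound for 5 hr at ambient temperature. Total fluorescence was computed as S + 2P (555/632 nm).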
Menin MLL FP FL: inhibitors of human menin-MLL interaction, wild-type MLL peptide | Fluorescence polarization, fluorescein-MLL peptide displacement from menin | FP activity change, % at 61.4 µM | 290,000 tested, under 10 active | AID 1766; active = well fitted curve in the direction sought with a large enough effect in the polarisation, not every such curve was filed as active; inconclusive = small, poorly fitted or top-dose-only effect, or effect the other way, or a change in a side signal; inactive = no such curve, though single readings can be large or run the other way; the % refers to the polarisation
MLL CXXC Fl: MLL CXXC-DNA interaction inhibition, fluorescein FP. shares compounds with MLL CXXC-DNA inh. Potency, µM (doses to about 345 µM), actives largely listed as inhibitors. 200 tested, 70% active. MLL CXXC-DNA binding, fluorescein FP; also: nearly all actives have a fitted effect of over 80% in size
MLL CXXC TxRed: inhibitors of human MLL CXXC domain-DNA interaction, Texas Red format | shares compounds with MLL CXXC-DNA inh | MLL CXXC-DNA binding, Texas Red fluorescence polarization | Potency, µM (doses to about 345 µM), usual class: inhibitors | 200 tested, 40% active; also: nearly all actives have a fitted effect of over 75% in size
MLL CXXC TRF: MLL CXXC-DNA interaction inhibition, HTRF readout; Potency, µM (highest dose often 172 µM), actives largely listed as inhibitors; 210 tested, 30% active; MLL CXXC-DNA binding, HTRF, biochemical; shares compounds with MLL CXXC-DNA inh; also: nearly all actives have a fitted effect of over 80% in size
Numbers stand for hits; [ ] = another dose, or the depositor's remark. An excerpt weighted towards active compounds, which were near 0.5% of everything screened. Unless noted, calls follow the shape of the dose curve; as a rule, active = well fitted curve in the direction sought with a large enough effect; inconclusive = small, poorly fitted or top-dose-only effect, or another doubt; inactive = no such curve, though single readings can be large; an effect the other way counts as inactive or inconclusive.

What do the screens show for `Cn1nc(-c2ccc(Cl)cc2)nc2c(=O)n(C)c(=O)nc1-2`?
TRb-SRC2 inh: inconclusive; Menin-MLL TR inh: inconclusive; MLL CXXC-DNA inh: 32µM; GoLoco inh red: inactive; TR SRC2 fluor cs: inactive; Menin MLL FP FL: inconclusive; MLL CXXC Fl: 142µM; MLL CXXC TxRed: inconclusive; MLL CXXC TRF: inactive

What do the screens show for `O=C(CC(C(=O)N1CCc2ccccc21)n1ccnc1)N1CCc2ccccc2C1` (stereo not drawn)?
TRb-SRC2 inh: inactive; Menin-MLL TR inh: inactive; MLL CXXC-DNA inh: 32µM; GoLoco inh red: inactive; TR SRC2 fluor cs: inactive; Menin MLL FP FL: inactive; MLL CXXC Fl: inconclusive; MLL CXXC TxRed: inactive; MLL CXXC TRF: inactive

Results for COc1cc(/C=N/NC(=O)c2ccncc2)ccc1Oc1ccc([N+](=O)[O-])cn1 ?
TRb-SRC2 inh: inactive; Menin-MLL TR inh: inactive; MLL CXXC-DNA inh: inactive; GoLoco inh red: inactive; TR SRC2 fluor cs: inactive; Menin MLL FP FL: inactive

What do the screens show for `N.N.O=C(O)C1(C(=O)O)CCC1.[Pt]`?
TRb-SRC2 inh: inactive; Menin-MLL TR inh: inactive; MLL CXXC-DNA inh: inconclusive; GoLoco inh red: inactive; TR SRC2 fluor cs: inactive; Menin MLL FP FL: inconclusive; MLL CXXC Fl: inactive; MLL CXXC TxRed: inconclusive; MLL CXXC TRF: 49µM

What do the screens show for `O=C1C(Cl)=C(Nc2ccc(S(=O)(=O)Nc3ccccn3)cc2)C(=O)c2ccccc21`?
GoLoco inh red: inactive[14.2 µM]

What do the screens show for `CC(=O)c1cc(-c2ccccc2)n(CCC(=O)Nc2nc3c(C)cccc3s2)c1C`?
TRb-SRC2 inh: inactive; TR SRC2 fluor cs: inactive

What do the screens show for `COc1ccc(NC(=O)c2c(NCc3ccc(C)o3)sc3c2CCC(C)C3)c(OC)c1` (stereo not drawn)?
TRb-SRC2 inh: inactive; TR SRC2 fluor cs: inactive

Results for O=C(OCC1OC(OC(=O)c2cc(O)c(O)c(OC(=O)c3cc(O)c(O)c(O)c3)c2)[C@@H](OC(=O)c2cc(O)c(O)c(OC(=O)c3cc(O)c(O)c(O)c3)c2)C(OC(=O)c2cc(O)c(O)c(OC(=O)c3cc(O)c(O)c(O)c3)c2)C1OC(=O)c1cc(O)c(O)c(OC(=O)c2cc(O)c(O)c(O)c2)c1)c1cc(O)c(O)c(OC(=O)c2cc(O)c(O)c(O)c2)c1 (stereo partly drawn) ?
TRb-SRC2 inh: inconclusive; Menin-MLL TR inh: inconclusive; MLL CXXC-DNA inh: 63µM; GoLoco inh red: inactive; TR SRC2 fluor cs: 16µM[quencher]; Menin MLL FP FL: inconclusive; MLL CXXC Fl: 3.6µM; MLL CXXC TxRed: 4.5µM; MLL CXXC TRF: 0.39µM

Results for CCOC(=O)/C(=C/C=C1\Sc2cc(OCC)c(OCC)cc2N1CC)C(C)=O ?
TRb-SRC2 inh: inactive; Menin-MLL TR inh: inactive; MLL CXXC-DNA inh: inconclusive; GoLoco inh red: inactive; TR SRC2 fluor cs: inactive; Menin MLL FP FL: inconclusive; MLL CXXC Fl: 0.56µM; MLL CXXC TxRed: inconclusive; MLL CXXC TRF: inactive

What do the screens show for `COc1ccc(NC(=O)c2cc(C(C)=O)n3ccccc23)cc1`?
TRb-SRC2 inh: inactive; TR SRC2 fluor cs: inactive

Results for O=c1[nH]c(-[n+]2ccccc2)c(/C=N/NC([S-])=Nc2ccccc2)s1 ?
TRb-SRC2 inh: inactive; MLL CXXC-DNA inh: 35µM; GoLoco inh red: inactive; TR SRC2 fluor cs: inactive; Menin MLL FP FL: inconclusive; MLL CXXC Fl: inconclusive; MLL CXXC TxRed: inconclusive; MLL CXXC TRF: inactive

How did O=C(O)c1ccc2c(c1)C(=O)/C(=C\c1ccco1)C2=O do in these assays?
TRb-SRC2 inh: inactive; Menin-MLL TR inh: inconclusive; MLL CXXC-DNA inh: 32µM; GoLoco inh red: inactive; TR SRC2 fluor cs: inconclusive; Menin MLL FP FL: inactive; MLL CXXC Fl: 22µM; MLL CXXC TxRed: inactive; MLL CXXC TRF: 49µM

Results for Cc1cn(C2OC(COC(=O)c3ccccc3)C(OC(=O)c3ccccc3)C2OC(=O)c2ccccc2)c(=O)[nH]c1=O (stereo not drawn) ?
TRb-SRC2 inh: inactive; Menin-MLL TR inh: inactive; MLL CXXC-DNA inh: inactive; GoLoco inh red: inactive; TR SRC2 fluor cs: inactive; Menin MLL FP FL: inactive

How did CC[C@H]1O[C@]2(CC[C@@H]1C)C[C@@H]1C[C@@H](C/C=C(\C)C[C@@H](C)/C=C/C=C3CO[C@@H]4[C@H](O)C(C)=C[C@@H](C(=O)O1)[C@]34O)O2 do in these assays?
TRb-SRC2 inh: inactive; TR SRC2 fluor cs: inactive

What do the screens show for `CS(=O)(=O)n1nc(-c2ccc(Cl)cc2)nc1N`?
TRb-SRC2 inh: inactive; Menin-MLL TR inh: inactive; MLL CXXC-DNA inh: inactive; GoLoco inh red: inactive; TR SRC2 fluor cs: inactive; Menin MLL FP FL: inactive

How did Cn1ncc(N=Cc2c(O)ccc3ccccc23)c1C(=O)Nc1cccc(Cl)c1 do in these assays?
TRb-SRC2 inh: inactive; Menin-MLL TR inh: inconclusive; MLL CXXC-DNA inh: 45µM; GoLoco inh red: inactive; TR SRC2 fluor cs: inactive; Menin MLL FP FL: inconclusive; MLL CXXC TRF: inactive

What do the screens show for `Cn1ccc2cc(S(=O)(=O)N3CCC(C(=O)NCCc4ccccc4)CC3)ccc21`?
TRb-SRC2 inh: inactive; TR SRC2 fluor cs: inactive

Results for CCOc1cc(CNCCSc2nnnn2-c2ccccc2)ccc1OC ?
TRb-SRC2 inh: inactive; TR SRC2 fluor cs: inactive

What do the screens show for `COc1ccccc1/C=C1/C(=O)ON=C1C`?
Menin-MLL TR inh: inactive; MLL CXXC-DNA inh: inconclusive; Menin MLL FP FL: inactive; MLL CXXC Fl: 100µM; MLL CXXC TxRed: 126µM; MLL CXXC TRF: inactive

Results for CC1CN(C(=O)N2CCC(C(=O)NC3CCCCCC3)CC2)c2cc(Cl)ccc2O1 (stereo not drawn) ?
TRb-SRC2 inh: inactive; TR SRC2 fluor cs: inactive

Results for CCOc1cc(CNCc2ccccc2)ccc1OCc1ccc(Cl)cc1 ?
Menin-MLL TR inh: inconclusive; MLL CXXC-DNA inh: inactive; Menin MLL FP FL: inactive

What do the screens show for `CCOc1c(Cl)cc(CNc2ccc3[nH]c(=O)[nH]c3c2)cc1OC`?
TRb-SRC2 inh: inactive; TR SRC2 fluor cs: inactive

Results for COc1ccc(Cl)cc1NC(=O)Cn1c(=O)oc2ccccc21 ?
Menin-MLL TR inh: inconclusive; MLL CXXC-DNA inh: inactive; Menin MLL FP FL: inactive

What do the screens show for `COc1ccc2occ(C(=O)c3ccc(N)cc3)c2c1`?
Menin-MLL TR inh: inactive; MLL CXXC-DNA inh: inconclusive; Menin MLL FP FL: inactive; MLL CXXC Fl: inactive; MLL CXXC TxRed: inactive; MLL CXXC TRF: inactive
